Assay results: PubChem BioAssay AID1159580 (chemical genetic matrix, 2015)
Out of some 5,500 compounds screened, about 2,000 (36%) were called active. Inconclusive results (about 18%) are left out. Rule as the data show it: active = normalized growth mostly below about 0.91 (no sharp cut-off); inconclusive = no clear call, values can overlap the other calls; inactive = mostly above about 0.92. The list shows a part of the results.

Experiment: chemical genetic growth profiling, strain panel (AID 1159580);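 also: tested at 20 µM; growth read once vehicle control cultures reached saturation at 30 °C; 1 = growth at the plate median or of vehicle wells; lower values mean less growth of the strain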
Conditions: S. cerevisiae deletion strains, growth OD

Measured: normalized growth

COc1ccc(CN(CCN(C)C)c2ncccn2)cc1
inactive: locus YAL021C, strain ccr4, stronger effect = lower value 1.01 | locus YAL026C, strain drs2, stronger effect = lower value 1.04 | locus YAL030W, strain snc1, stronger effect = lower value 0.997 | locus YBL061C, strain skt5, stronger effect = lower value 1.01 | locus YBR009C, strain hhf1, stronger effect = lower value 1.01 | locus YBR023C, strain chs3, stronger effect = lower value 1.01 | locus YBR171W, strain sec66, stronger effect = lower value 1.01 | locus YBR231C, strain swc5, stronger effect = lower value 1.04 | locus YBR279W, strain paf1, stronger effect = lower value 1.01 | locus YCL011C, strain gbp2, stronger effect = lower value 1.01 | locus YCL016C, strain dcc1, stronger effect = lower value 1.01 | locus YCL061C, strain MRC1, stronger effect = lower value 1.02 | locus YCL069W, strain vba3, stronger effect = lower value 1.01 | locus YCR088W, strain abp1, stronger effect = lower value 1.01 | locus YDL005C, strain med2, stronger effect = lower value 1.01 | locus YDL040C, strain nat1, stronger effect = lower value 1.02 | locus YDR001C, strain nth1, stronger effect = lower value 1.02 | locus YDR069C, strain doa4, stronger effect = lower value 1 | locus YDR137W, strain rgp1, stronger effect = lower value 1.01 | locus YDR159W, strain sac3, stronger effect = lower value 0.992 | locus YDR195W, strain ref2 1 | locus YDR297W, strain sur2, stronger effect = lower value 1.02 | locus YDR334W, strain swr1, stronger effect = lower value 0.998 | locus YDR335W, strain msn5, stronger effect = lower value 1.01 | locus YDR392W, strain spt3, stronger effect = lower value 1.03 | locus YEL003W, strain gim4, stronger effect = lower value 1.01 | locus YEL037C, strain rad23, stronger effect = lower value 1.01 | locus YEL061C, strain CIN8 (second series), stronger effect = lower value 1 | locus YER015W, strain faa2, stronger effect = lower value 1.02 | locus YER016W, strain bim1, stronger effect = lower value 1.02 | locus YER111C, strain swi4, stronger effect = lower value 1.02 | locus YER155C, strain BEM2 (second series), stronger effect = lower value 1.05 | locus YFR010W, strain ubp6, stronger effect = lower value 1.01 | locus YGL167C, strain pmr1, stronger effect = lower value 1.02 | locus YGL173C, strain kem1, stronger effect = lower value 1.03 | locus YGL227W, strain vid30, stronger effect = lower value 1.01 | locus YGL240W, strain doc1, stronger effect = lower value 1.01 | locus YGL253W, strain hxk2, stronger effect = lower value 1.02 | locus YHR013C, strain ard1, stronger effect = lower value 1.01 | locus YHR027C, strain rpn1, stronger effect = lower value 1.01 | locus YHR030C, strain SLT2, stronger effect = lower value 1 | locus YHR079C, strain IRE1, stronger effect = lower value 1 | locus YHR142W, strain chs7, stronger effect = lower value 1.04 | locus YJL092W, strain hpr5, stronger effect = lower value 1.03 | locus YJL095W, strain BCK1 (second series), stronger effect = lower value 1.01 | locus YJL095W, strain BCK1, stronger effect = lower value 1 | locus YJL115W, strain asf1, stronger effect = lower value 1.01 | locus YJL129C, strain trk1, stronger effect = lower value 1.01 | locus YJL154C, strain vps35, stronger effect = lower value 1.01 | locus YJL164C, strain tpk1, stronger effect = lower value 1.02 | locus YJL166W, strain qcr8, stronger effect = lower value 0.995 | locus YJR066W, strain TOR1, stronger effect = lower value 0.954 | locus YKL160W, strain elf1, stronger effect = lower value 1.02 | locus YKR026C, strain gcn3, stronger effect = lower value 1 | locus YKR091W, strain srl3, stronger effect = lower value 1 | locus YLL001W, strain dnm1, stronger effect = lower value 1.01 | locus YLL026W, stronger effect = lower value 1 | locus YLL041C, strain sdh2, stronger effect = lower value 0.995 | locus YLR027C, strain aat2, stronger effect = lower value 1.01 | locus YLR113W, strain HOG1, stronger effect = lower value 1 | locus YLR221C, strain rsa3, stronger effect = lower value 0.998 | locus YLR258W, strain gsy2, stronger effect = lower value 1.03 | locus YLR262C, strain YPT6 (second series), stronger effect = lower value 1.01 | locus YLR320W, strain mms22, stronger effect = lower value 1.01 | locus YLR342W, strain FKS1, stronger effect = lower value 1.02 | locus YLR357W, strain rsc2, stronger effect = lower value 1.01 | locus YLR370C, strain arc18, stronger effect = lower value 1.03 | locus YLR384C, strain iki3, stronger effect = lower value 1.02 | locus YML120C, strain ndi1, stronger effect = lower value 1.01 | locus YMR058W, strain fet3, stronger effect = lower value 1.03 | locus YMR125W, strain sto1, stronger effect = lower value 1.01 | locus YMR129W, stronger effect = lower value 1.02 | locus YMR205C, strain PFK2, stronger effect = lower value 1.02 | locus YMR231W, strain pep5, stronger effect = lower value 1.02 | locus YNL071W, strain lat1, stronger effect = lower value 1.02 | locus YNL183C, strain NPR1, stronger effect = lower value 0.943 | locus YNL209W, strain ssb2, stronger effect = lower value 1.03 | locus YNL248C, strain rpa49, stronger effect = lower value 1.03 | locus YNL322C, strain KRE1 (second series), stronger effect = lower value 1.02 | locus YNR049C, strain mso1, stronger effect = lower value 1.01 | locus YOR001W, strain rrp6, stronger effect = lower value 1.01 | locus YOR070C, strain gyp1, stronger effect = lower value 1.02 | locus YOR080W, strain dia2, stronger effect = lower value 1.01 | locus YOR083W, strain WHI5, stronger effect = lower value 0.981 | locus YOR106W, strain vam3, stronger effect = lower value 1.02 | locus YOR231W, strain MKK1, stronger effect = lower value 0.99 | locus YOR265W, strain rbl2, stronger effect = lower value 1.02 | locus YOR270C, strain vph1, stronger effect = lower value 1.03 | locus YOR290C, strain snf2, stronger effect = lower value 1.02 | locus YPL051W, strain arl3, stronger effect = lower value 1.02 | locus YPL078C, strain atp4, stronger effect = lower value 1.02 | locus YPL106C, strain sse1, stronger effect = lower value 0.994 | locus YPL240C, strain hsp82, stronger effect = lower value 0.999 | locus YPL256C, strain CLN2, stronger effect = lower value 0.991
